# Data as given in PubChem BioAssay AID686978 (National Center for Advancing Translational Sciences (NCATS), 2013).
# Among all 420,000 compounds or so, about 64,000 (15%) were called active. Roughly 27% stayed inconclusive and do not appear here. The call rests on the fitted dose curve; in most records, active means well fitted inhibition curve with a large enough effect; inconclusive means small, poorly fitted or top-dose-only effect; inactive means flat fitted curve, though single readings scatter. These entries were drawn from the full list. Where a call stands in place of a potency, no number is given.
# Assay: qHTS for Inhibitors of human tyrosyl-DNA phosphodiesterase 1 (TDP1): qHTS in cells in absence of CPT; further: nearly all actives have a fitted effect of over 55% in size
# Settings: DT40 Tdp1-/- hTDP1 cells, no CPT, ATP luminescence, 48 h; activity change, negative = growth inhibition: at 46.2 µM (top of the series)
# Text: Human tyrosyl-DNA phosphodiesterase 1 (TDP1) is a novel repair gene, and we propose to use it as a new target for anticancer drug development. TDP1 is not an essential protein, but under treatment with topoisomerase I poison (camptothecin: CPT), TDP1 works as a critical factor for cell survival. To directly identify novel TDP1 inhibitors active in a cellular environment, we have knocked-out the Tdp1 gene in chicken DT40 cells (Tdp1-/-) and generated a complemented counterpart cells that contains a stable transfection of the human TDP1 gene (Tdp1-/-;hTDP1 cells). For the primary screen, Tdp1-/-;hTDP1 cells will be exposed to small molecules in the presence or absence of CPT, and their growth kinetics will be evaluated after 48 hours by measuring ATP activity. […] The hit compounds will then be evaluated in the presence or absence of CPT using Tdp1-/- cells. […] In tertiary assays, biochemical gel-based assays will be used to assess whether the hit compounds specifically target TDP1.
# To this end, we have screened this cell line against the MLSMR in two primary screens. In one screen we add CPT and in the other we screen in the absence of CPT; this AID represents the screen where CPT was absent.
# NIH Chemical Genomics Center [NCGC]
# NIH Molecular Libraries Probe Centers Network [MLPCN]
# Assay Submitter (PI): Yves Pommier, NCI
# DT40-hTDP1 cells without 20 nM Camptothecin (add 20 microL of DMSO in 1 L of cell culture medium) were dispensed at 400 cells/5microL/well in tissue culture treated 1536-well white wall/solid bottom assay plates (Greiner Bio-One North America, NC, U.S.A.) using a Multidrop Combi 8 channel dispenser (Thermo Fisher, Waltham, MA, USA). 23 nL compounds and controls were transferred using the pin tool (Kalypsys, San Diego, CA, USA) to the assay plates. The assay plates were then incubated at 37 masculineC for a minimum 48 hr. Three microL of Cell Titer Glo solution was added to the plates and incubated at RT in dark for 30 min. Luminescence was read using ViewLux (Perkin Elmer) with 1 sec exposure slow speed, high gain and 2x binning.
# Potency means the concentration at half of the fitted maximal effect.
row,Structure (SMILES),Potency
1,O=C(c1cccc([N+](=O)[O-])c1)N1CCN(C(=O)c2ccco2)CC1,inactive
2,COc1ccc(Cn2ccc3nc(C)c(C(=O)Nc4ccc(C)c(F)c4)cc3c2=O)cc1,inactive
3,COc1ccc(S(=O)(=O)Nc2ccc(S(=O)(=O)N3CCCCC3)cc2)cc1OC,inactive
4,Cc1cccc(N(CC(=O)N2CCOCC2)S(C)(=O)=O)c1,inactive
5,CN(C)c1ccc(C(CNS(=O)(=O)c2cc(F)ccc2F)N2CCOCC2)cc1 (centres undefined),inactive
6,O=C1N=C(N2CCOCC2)S/C1=C\C=C/c1ccccc1,inactive
7,Cc1ccc(C(=O)N/C(=C\c2cn(S(=O)(=O)N(C)C)c3ccccc23)C(=O)N2CCCC2)cc1,inactive
8,O=C(COC(=O)c1ccc(S(=O)(=O)N2CCc3ccccc3C2)cc1)NC(=O)NCc1ccco1,inactive
9,CC(Nc1nc(N2CCOCC2)nc2ccccc12)c1ccccc1 (centres undefined),18.4 µM (active)
10,COc1cccc(NC(=O)COC(=O)CCOc2ccccc2OC)c1,inactive
11,NCCCC[C@@H]1NC(=O)[C@H](CCC(=O)O)NC(=O)c2cc([N+](=O)[O-])cc(I)c2NCC[C@@H](C(N)=O)NC1=O,inactive
12,COc1ccc(Cl)cc1NC(=O)COC(=O)C(CC(C)C)N1C(=O)C2CC=CCC2C1=O (centres undefined),18.4 µM (active)
13,O=C(Nc1ccccc1N1CCCCC1)c1cccc(F)c1,inactive
14,CCOC(=O)c1c(/N=C/c2cc(C)ccc2O)sc2c1CCC2,inactive
15,c1cc(-c2nn[nH]n2)ccc1CN1CCCCC1,inactive
16,O=C(C1CCCN(S(=O)(=O)c2cccc3nonc23)C1)N1CCN(c2ccccc2F)CC1 (centres undefined),18.4 µM (active)
17,C#CCOCCOCCOCCNc1nc(N2CCN(C(=O)[C@H](CCC(=O)O)n3cc(CN)nn3)CC2)nc(N2CCN(C(=O)[C@H](CCC(=O)O)n3cc(CN)nn3)CC2)n1,inactive
18,CCCCCCCCc1c(O)nc(-n2[nH]c(C)c(CCO)c2=O)[nH]c1=O,inactive
19,C=CCC[C@H](CCCCC)OC(=O)/C=C/[C@H](O)[C@@H](O)C[C@@H](O)CC=C,14.6 µM (active)
20,CSc1ccccc1NC(=O)CN(C)CC(=O)Nc1cccc(Br)c1,23.1 µM (active)
21,COC(=O)c1ccc(NC(=O)CSc2nnc(-c3ccncc3)n2C)cc1,inactive
22,COCCCNC(=O)CN1CCN(Cc2ccccc2Cl)C1=O,inactive
23,CN(C)CCNC(=O)Cc1ccc([N+](=O)[O-])cc1,inactive
24,CCOC(=O)COc1nc(C)cc(C(F)(F)F)c1C#N,inactive
25,COc1ccc2oc(=O)cc(-c3cc4ccccc4o3)c2c1,inactive
26,CCCCN1C(=O)CCC(C(=O)O)C1c1ccc(OC)cc1 (centres undefined),inactive
27,S=C(c1ccccc1)N1CCCC1,inactive
28,CCCn1nc(C(=O)N2CCCc3ccccc32)c2ccccc2c1=O,18.4 µM (active)
29,CC(C)Nc1ncnc2c1nnn2Cc1ccccc1,inactive
